The text below walks through data of PubChem BioAssay (NCI).

About 83,000 compounds went through this panel and 20% of them were active in at least one assay; those are over-represented in the sample as a whole.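 Plates (96-well) were seeded with cells, treated with compound at one concentration, and incubated for 48 hours before percent growth was determined.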 Unmarked numbers belong to inactive results. The source made the active and inactive calls. The calls were made as follows: active = growth percent below 10; inactive = the rest.

Common to all, as to assay: NCI-60 one-dose screen, 48 h (100 = growth as untreated, 0 = no growth, -100 = all killed)
What all share (settings): 10 µM unless noted

Test [1] deals with HCT-15 colon.
Test [2] has as its system HT29 colon.
For test [3], the system named is SNB-75 CNS.
The test system of test [4] is SNB-19 CNS.
In test [5] the test system is U251 CNS.
The test system of test [6] is PC-3 prostate.
Test [7] relates to UACC-62 melanoma.
Test [8] relates to LOX IMVI melanoma.
Test [9] concerns SK-MEL-28 melanoma.
The subject of test [10] is SK-MEL-2 melanoma.
The subject of test [11] is EKVX NSCLC.
The subject of test [12] is SN12C renal.
In test [13] the test system is UO-31 renal.
In test [14] the test system is TK-10 renal.
The subject of test [15] is ACHN renal.
Test [16] concerns CAKI-1 renal.
The test system of test [17] is A498 renal.
Test [18] relates to CCRF-CEM leukemia.
Test [19] relates to MOLT-4 leukemia.

Regarding `N#Cc1cccc(-c2cc(-c3ccc4c(c3)OCCO4)[nH]n2)c1`, the growth in test [1] is 23.2%; in test [2], 11.2%; in test [3], 10.6%; in test [4] it was 36.6%; in [5], 30.2%; in test [6], 39.7%. Also, the growth in test [7] is 41.7%; in [8], 46%; in test [9], 55.9%; in [10], 47.3%; in [11], 63.3%; in test [12], 49.2%. The growth was 42.8% in test [13]; 76.8% in [14]; 44.2% in test [15]; 35.8% in test [16]; 28.4% in test [17]; 14.2% in test [18]. Also, the growth in test [19] is 23%.
In the case of `CC1(C)CC[C@]2(C(=O)NCCCCCCN(CCCN)CCCN)CC[C@]3(C)C(=CC[C@@H]4[C@@]5(C)CC[C@H](O)C(C)(C)[C@@H]5CC[C@]43C)[C@@H]2C1`, the growth in test [1] is 105%; in test [2], 110%; in test [3] it was 95.5%; in test [4] it was 96.5%; in [5], 94%; in test [6], 103%. The growth is 88.1% in test [7]; 98.1% in test [8]; 107% in test [9]; 113% in test [10]; 91.8% in test [11]; 96.4% in test [12]. The growth is 85.7% in [13]; 106% in test [14]; 105% in test [15]; 75.2% in test [16]; 117% in test [17]; 105% in [18]. The growth in [19] was 102%.
Take `C/C(=N\NC(=O)/C=C/CC(=O)O)c1nnn(-c2ccc([N+](=O)[O-])cc2)c1C`: the growth in test [1] is 105%; in test [2], 106%; in test [3], 97.6%; in test [4], 98.3%; in test [5], 100%; in test [6], 94.7%. Moreover, the growth in test [7] is 101%; in [8], 101%; in test [9], 114%; in test [10], 99.5%; in test [11] it was 101%; in [12], 101%. Moreover, the growth in test [13] was 87.8%; in test [14], 94.1%; in test [15], 104%; in [16], 91.5%; in test [17] it was 110%; in [18] it was 109%. In test [19], the growth is 105%.
On to `COc1ccc(/C=N/NC(=O)CSc2nc(-c3cnccn3)cc(-c3cccs3)c2C#N)cc1OC`, for which the growth in [1] was 89.1%; in test [2] it was 60.9%; in [3], 81.9%; in test [4] it was 78.1%; in [5], 21%; in test [6], 80.8%. Also, the growth was 19.8% in test [7]; 59.9% in test [8]; 98.2% in test [9]; 102% in test [10]; 91.1% in test [12]; 89% in test [13]. The growth in [14] was 123%; in [15], 83%; in test [16] it was 88.1%; in [17], 38.2%; in [18], 93.9%; in test [19] it was 90.8%.
In the case of `Cn1ncc2c(C(=O)c3ccc(F)cc3)nc(C(C)(C)C)nc21`, the growth was 97.7% in [1]; 104% in test [2]; 89.6% in test [3]; 95.4% in test [4]; 98.6% in [5]; 92.5% in [6]. The growth was 98% in [7]; 95.7% in test [8]; 98% in test [9]; 103% in test [10]; 98.9% in [11]; 93.9% in [13]. Also, the growth in test [14] is 82%; in test [15] it was 99.1%; in test [16], 89.5%; in test [17], 58.4%; in [18], 103%; in [19], 92.6%.
Turning to `COc1ccc(C2CC(c3cccc(OCCCCOc4cccc(C5=NN(C(C)=O)C(c6ccc(OC)cc6)C5)c4)c3)=NN2C(C)=O)cc1` (stereo not given), the growth in test [1] was 75%; in [2], 89.3%; in test [3], 75.4%; in [4], 64.5%; in test [5], 81.9%; in test [6] it was 48.4%. Moreover, the growth in [7] is 57.1%; in [8], 62.2%; in test [9] it was 97.2%; in [10], 59.7%; in [11], 46.3%; in [12] it was 79.9%. The growth in test [13] is 54.7%; in test [14] it was 78.9%; in test [15], 67.2%; in test [16], 54.1%; in test [17], 75.8%; in test [18], 63.8%. The growth in test [19] was 57.4%.
Take `O=C(Nc1ccccc1)Nc1nc2ccc([N+](=O)[O-])cc2[nH]1`: the growth in test [1] was 40.9%; in [2] it was 84.4%; in test [3] it was 84.9%; in [4], 66.3%; in test [5], 55.5%; in test [6], 45.8%. For the same compound, the growth in [7] was 44%; in test [8], 57.2%; in test [9], 61.6%; in test [10], 53.9%; in test [11] it was 43.6%; in test [12] it was 62.7%. The growth in test [13] is 44.2%; in test [14] it was 39.1%; in test [15] it was 37.6%; in test [16], 27.1%; in test [17], 11.1%; in [18], 52.2%. Besides, in test [19], the growth is 55.7%.
For the compound `Cc1[nH]c(C(=O)Nc2ccccc2OCc2cccc(C(=O)NC3CCNC3)c2)c(Cl)c1Cl` (stereo not given), the growth was 35.2% in test [1]; -47.7% (active) in [2]; 73.6% in test [3]; 9.65% (active) in [4]; -56.2% (active) in test [5]; 59.1% in test [6]. Moreover, the growth in [7] is 75%; in test [8] it was -85.1% (active); in test [9], -44.4% (active); in test [10] it was 101%; in [11] it was 79.6%; in test [12], -33.5% (active). For the same compound, the growth in [13] was 84.9%; in [14] it was 101%; in [15], 74.9%; in test [16], 27.5%; in test [17], 79.7%; in [18] it was 6.3% (active). In addition, the growth in test [19] was 1.73% (active).
